Only some compounds are listed: those with a hit (about 4% of all), similar ones and a draw of the others.
Mtb bLac sens = beta-lactam sensitization of Mtb H37Rv; inhibition, % at 25 µM; M. tuberculosis H37Rv growth with meropenem, percent inhibition; 330,000 compounds, 0.27% hits;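 also: growth measured after seven days incubation then overnight dye step; 0% = bacteria only wells and 100% = bacteria with antibiotic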
MazEF act = increases E. coli MazEF RNase cleavage of RNA. FAM/BHQ RNA-DNA oligo cleavage fluorescence, 5 h. activation, % at 20 µM. 350,000 compounds, 0.32% hits. AID 504720; in the data active = activation above about 50%
Target sequence (P0AE70 whole entry, looked up): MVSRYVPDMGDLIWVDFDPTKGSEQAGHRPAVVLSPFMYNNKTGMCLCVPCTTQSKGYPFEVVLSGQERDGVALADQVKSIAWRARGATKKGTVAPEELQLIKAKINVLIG
GDH-TPI counter-1 = counter-screen for M. tuberculosis FBA inhibitors: GDH-TPI coupled enzymes; AID 588335; inhibition, % at 4.8 µM; GDH-TPI coupled enzyme counterscreen, NADH absorbance; 360,000 compounds, 1.2% hits; in the data active = inhibition above about 30%;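 also: 0% = DMSO wells and 100% = wells lacking the enzyme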
FBA Mtb inh = Mtb fructose-bisphosphate aldolase inhibition; P9WQA3; purified M. tuberculosis FBA, fluorescence read-out; inhibition, % at 1 µM; 360,000 compounds, 2.3% hits; AID 588726; in the data active = inhibition above about 27%;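 also: 0% = vehicle and 100% = reference inhibitor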
Target sequence (P9WQA3 whole entry, looked up): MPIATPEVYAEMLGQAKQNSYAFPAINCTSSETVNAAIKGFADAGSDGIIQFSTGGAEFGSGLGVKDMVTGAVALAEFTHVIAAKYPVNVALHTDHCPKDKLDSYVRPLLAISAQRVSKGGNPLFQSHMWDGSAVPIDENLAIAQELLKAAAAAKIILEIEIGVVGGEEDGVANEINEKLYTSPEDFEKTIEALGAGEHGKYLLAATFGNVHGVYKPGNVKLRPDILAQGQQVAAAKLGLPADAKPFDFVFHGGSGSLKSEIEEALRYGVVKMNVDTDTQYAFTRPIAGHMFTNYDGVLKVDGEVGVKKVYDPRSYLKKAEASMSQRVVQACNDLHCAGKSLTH
CCHF vOTU inh = CCHFV vOTU protease inhibition. inhibition, % at 11.5 µM. 370,000 compounds, 0.55% hits. AID 651958. Pep-AMC fluorescence; in the data active = inhibition above about 30%; also: 0% = vehicle wells with enzyme and 100% = no enzyme wells
Mtb FBA inh conf = Mtb FBA inhibition, confirmed | shares compounds with FBA Mtb inh | purified M. tuberculosis FBA, fluorescence read-out | inhibition, % at 1 µM | 5,600 compounds, 78% hits | AID 651616; in the data active = inhibition above about 27%;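 also: 0% = vehicle wells and 100% = reference inhibitor wells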
GDH-TPI counter-2 = GDH-TPI inhibition counter-screen for FBA inhibitors; shares compounds with FBA Mtb inh; GDH-TPI coupled enzyme counterscreen, fluorescence; inhibition, % at 1 µM; 5,600 compounds, 81% hits; AID 652141; in the data active = inhibition above about 10%
GDH-TPI DR = GDH-TPI dose response counter-screen for Mtb FBA; shares compounds with FBA Mtb inh; GDH-TPI coupled enzyme assay, fluorescence, artifact counterscreen; IC50, µM; 170 compounds, 79% hits; AID 652145
An asterisk follows results filed as active; . = no result given; + = active, no number. Unless noted, no rule for the calls is given here.

SMILES	Mtb bLac sens	MazEF act	GDH-TPI counter-1	FBA Mtb inh	CCHF vOTU inh	Mtb FBA inh conf	GDH-TPI counter-2	others
COc1ccc2oc(=O)c(C(=O)NCc3ccc(F)cc3)cc2c1	10	3	7	54*	-17	90*	70*
CCOC(=O)N1CCC(NC(=O)c2cc3cc4cc(OC)ccc4nc3o2)CC1	-1	-25	17	86*	-20	24	-5
CCCOc1ccc(/C=N/NC(=S)Nc2ccccc2[N+](=O)[O-])c(O)c1	3	3	.	.	11	.	.
CCOC(=O)N=Nc1c(O)n(CC(=O)OC)c2ccccc12	-9	-1	22	-2	9	.	.
Cc1ccc(-c2cc(-c3nnc(SCC(=O)Nc4nccs4)n3N)[nH]n2)cc1	.	.	.	.	3	.	.
COc1ccccc1-c1cc(C(=O)N/N=C/c2sccc2C)c2ccccc2n1	4	0	24	-3	7	.	.
CCOC(=O)NN1C(=O)c2ccccc2NC1c1ccccc1 (stereo not given)	-3	13	8	39*	-56	+	+
COc1cc(/C=N/NC(=O)c2cc(C)oc2C)ccc1O	-3	4	24	-3	-1	.	.
O=c1[nH]c2ccc(Cl)cc2c(O)c1Cc1ccccc1	10	2	12	35*	-13	+	193*
O=C(COC(=O)c1ccccc1NCCO)NCCc1ccccc1	-2	2	3	77*	-93	47*	38*
CC(C)(C)OC(=O)NCCCCCNC(=O)c1ncn2c1c(=O)[nH]c1ccccc12	.	4	-3	87*	-24	42*	34*
CCN(CC)C(=O)CN1C(=O)C2CCCCN2C(=O)c2ccccc21 (stereo not given)	.	.	.	.	-4	.	.
COc1ccc2oc(-c3ccccc3)cc(=O)c2c1	.	.	12	79*	-56	134*	100*
Clc1ccc(-c2nnc(-c3ccco3)o2)cc1	1	6	5	72*	-1	+	+
Cc1ccc(-n2nc3ccc(N)cc3n2)cc1C	1	0	12	27*	-105	15	10	GDH-TPI DR=1.5*
Cc1cc(N2CCOCC2)nc2ccc(NC(=O)CCC(=O)N3CCN(c4cccc(C(F)(F)F)c4)CC3)cc12	75	0	11	35*	-7	54*	40*
COc1ccc(OCC(C)CN2CCC(C(O)(c3ccccc3)c3ccccc3)CC2)cc1 (stereo not given)	.	.	.	.	8	.	.
Cc1cc(-c2nc3ccccc3o2)c2ccccc2n1	50	-7	23	34*	0	15	-2	GDH-TPI DR=5.7*
O=C(NN=Cc1ccc(N(CCCl)CCCl)cc1)c1cccc([N+](=O)[O-])c1	.	4	29	-1	1	.	.
COC(=O)C1CN(Cc2ccccc2)CCS(=O)(=O)N1Cc1cn(Cc2ccccc2)nn1 (stereo not given)	.	.	.	.	-7	.	.
CCC1CN(C(=O)NCc2cccc(OC)c2)c2ccccc2O1 (stereo not given)	3	-4	3	68*	-3	0	-6
CC1CCN(C(=O)COC(=O)c2ccccc2NCCO)CC1	.	6	14	92*	-125	131*	112*
COc1ccccc1CNC(=O)COC(=O)c1nccnc1N	1	-3	0	48*	-41	9	-6
c1cnc(Sc2ccc3nnnn3n2)nc1	5	-10	-1	6	9	.	.
CCCc1cc(=O)oc2cc(C)cc(OCC(=O)NCc3ccccn3)c12	4	12	6	55*	-18	28*	32*
SMILES	Mtb bLac sens	MazEF act	GDH-TPI counter-1	FBA Mtb inh	CCHF vOTU inh	Mtb FBA inh conf	GDH-TPI counter-2	others
Cc1cc2[nH]c(=O)cc(-c3ccccc3)n2n1	5	1	6	34*	-33	153*	120*
CCCCCCSc1ccc(-c2nc3ccc(C)cn3c2NCc2ccccc2)cc1OC	-16	-14	17	38*	-6	146*	110*
CCN1CCN(c2cc(C)c3cc(NC(=O)CCC(=O)N4CCN(c5ccccc5)CC4)ccc3n2)CC1	4	5	5	25	-13	.	.
O=C(Nc1nnc(-c2ccco2)s1)c1ccccc1	4	5	26	2	6	.	.
CCOC(=O)[C@@]12CCCC3=C1N(CCC3)C(=O)[C@H]2CC(=O)N1CCCC1	.	.	.	.	-2	.	.
COc1ccc2c(c1)C(=O)CC(O)(C(F)F)O2 (stereo not given)	-3	0	4	31*	-46	72*	53*
COc1ccccc1C(=O)NC1CCCCN(Cc2cccc(C(F)(F)F)c2)C1=O (stereo not given)	.	.	.	.	19	.	.
CCc1cc(=O)oc2cc(OCC=C(C)C)ccc12	-2	-7	4	36*	-14	35*	30*
CCCCCCSc1cc(-c2nc3ccc(Cl)cn3c2NCCCC)ccc1OC	-2	-1	6	1	11	.	.
Cc1ccc(Cn2c(SCCN3CCCCC3)nc3c2c(=O)n(C)c(=O)n3C)cc1	-4	3	6	63*	1	14	11*
CCc1c(C)c2ccc(OCC(=O)NCC3CCC(C(=O)O)CC3)c(C)c2oc1=O (stereo not given)	-5	-2	5	38*	-10	167*	134*
Cc1cc2c(SCc3ccccc3Cl)nc(N)nc2nc1C	.	-13	6	86*	-78	19	1	GDH-TPI DR=1.3*
Cc1cc(C)n2nc(NCc3ccccc3)nc2n1	-7	3	7	55*	-14	4	-5
CCCCC(=O)N1CCN(C(=O)c2ccc3nc(C)n(C4CCCC4)c3c2)CC1	.	.	.	.	6	.	.
COC1=C[C@H](C(=O)NCc2ccccn2)[C@H](C)[C@@H](c2ccccc2)CC1=O	.	.	.	.	-2	.	.
COc1cccc(CNC(=O)Cn2c(-c3ccccc3)cc(C(C)=O)c2C)c1	.	.	.	.	1	.	.
O=[N+]([O-])c1ccc(C=NNc2ccccc2)cc1	.	28	12	-5	1	.	.
Cc1ccc(-n2nc(C)c3c(C)c(CCC(=O)NCCCOC(C)C)c(C)nc32)cc1	5	-12	10	25	-2	.	.
N#CC1=C(N)OC2=C(CN(Cc3ccccc3)C/C2=C\c2cccnc2)C1c1cccnc1 (stereo not given)	5	7	-9	-5	-1	.	.
Nc1c(-c2ccccc2)nc(Cl)nc1-c1ccccc1	8	7	12	43*	-179	-3	-2
